In PubChem BioAssay:
Inconclusive results are not listed. Active and inactive are the calls of the source. Unless noted, the limit is not given here; nearly all actives have AC50 up to about 26 µM.

How the values were obtained:
[1] = viability loss in pontine glioma line – cell-based, SU-DIPG-XVII, MIPE5.0, CellTiter-Glo, qHTS, dose response (AID 1347060); settings: CellTiter-Glo ATP luminescence;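 also: cells exposed to compound for 48 hours before viability readout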
[2] = viability loss in pontine glioma line – cell-based, SU-DIPG-XIII, MIPE4.0, CellTiter-Glo, qHTS, dose response (AID 1347061; cut-off not given, nearly all actives have AC50 up to about 37 µM;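 also: cells exposed to compound for 48 hours before readout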); settings: CellTiter-Glo ATP luminescence
[3] = viability loss in pontine glioma line – cell-based, JHH-DIPG-1, MIPE4.0, CellTiter-Glo, qHTS, dose response (AID 1347062; cut-off not given, nearly all actives have AC50 up to about 27 µM;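 also: cells exposed to compound for two days before readout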); settings: JHH-DIPG-1 viability, CellTiter-Glo ATP luminescence
[4] = viability loss in pontine glioma line – cell-based, SU-DIPG-IV, MIPE4.0, CellTiter-Glo, qHTS, dose response (AID 1347063; cut-off not given, nearly all actives have AC50 up to about 30 µM;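 also: compound exposure lasted 48 hours before the viability readout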); settings: CellTiter-Glo ATP luminescence
[5] = viability loss in pontine glioma line – cell-based, SU-DIPG-XIII, MIPE5.0, CellTiter-Glo, qHTS, dose response (AID 1347064; cut-off not given, nearly all actives have AC50 up to about 23 µM;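 also: cells exposed to compound for 48 hours before the viability read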); settings: CellTiter-Glo ATP luminescence
[6] = viability loss in pontine glioma line – cell-based, SU-DIPG-XXV, MIPE5.0, CellTiter-Glo, qHTS, dose response (AID 1347065); settings: CellTiter-Glo ATP luminescence;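 also: cells exposed to compound for 48 hours before ATP readout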
[7] = growth inhibition of DIPG cells – cell-based, MIPE4.0 library, CellTiter-Glo luminescence, qHTS (AID 1347066; cut-off not given, nearly all actives have AC50 up to about 30 µM;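 also: cells exposed to compound for 48 hours before readout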); settings: SU-DIPG-VI viability, CellTiter-Glo ATP luminescence
[8] = JHH-DIPG-1 glioma cell viability, MIPE5.0 library, CellTiter-Glo luminescence, qHTS (AID 1347067); settings: JHH-DIPG-1 glioma viability, CellTiter-Glo ATP luminescence;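 also: cells exposed to compound for 48 hours before readout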
[9] = growth inhibition of DIPG cells – cell-based, MIPE5.0 library, qHTS (AID 1347068; cut-off not given, nearly all actives have IC50 up to about 30 µM;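 also: cells exposed to compound for 48 hours before viability readout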); settings: SU-DIPG-XXV viability
[10] = viability loss with induced miR-34 in A549 – imaging, A549 dox-inducible miR-34, nuclei and caspase counts, primary screen (AID 1347080;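 active = compounds whose cell count with miR-34 switched on is under 0.7 times the count with it off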); settings: A549 miR-34 inducible, Hoechst nuclei count, 48 h
[11] = MELAS cybrid and Rieske KO viability enhancers – cell-based, MELAS cybrids, Rieske KO mouse fibroblasts, CellTiter-Glo, primary screen (AID 1508586;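 active = mean z-score across replicates of 1.96 or higher in either the MELAS or the Rieske mutant cell line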;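 also: z relative to plate mean and SD of compound and empty wells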); settings: low glucose
[12] = growth inhibition, single agent or in combination, cell-based, chromothripsis tumors, cisplatin or BGB combos (AID 1671449; in the data active = inhibition above about 80%;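 also: cells exposed for 96 hours; 0% = vehicle DMSO and 100% = killing by high DMSO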); settings: LFS_MB_P medulloblastoma cells
[13] = growth inhibition, single agent and combos, cell-based, chromothripsis tumors, cisplatin or BGB combos (AID 1671450; in the data active = inhibition above about 80%;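 also: cells exposed to compound for four days; 0% = vehicle DMSO and 100% = cell killing by high DMSO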); settings: HDN33 neuroblastoma cells, stronger effect = higher value
[14] = growth inhibition, single agents and combos, ICB984, cell-based, cisplatin or BGB combos, synergistic combos for chromothripsis tumors (AID 1671451; call rule not given here;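 also: cells exposed for 96 hours before readout; 0% = vehicle DMSO and 100% = killing by high DMSO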); settings: ICB984 medulloblastoma cells, drug combinations, stronger effect = higher value
[15] = growth inhibition, single agents and combos, HTB85, cell-based, BGB or cisplatin IC20 combos, synergistic combos for chromothripsis tumors (AID 1671453; in the data active = inhibition above about 80%;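 also: cells exposed for 96 hours before readout; 0% = vehicle DMSO and 100% = high DMSO killing control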); settings: HTB85 osteosarcoma cells, drug combinations, stronger effect = higher value
[16] = growth inhibition, MDA-MB-436, cell-based, BGB or cisplatin combos, synergistic combos for chromothripsis tumors (AID 1671458; call rule not given here;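 also: cells exposed for 96 hours; 0% = vehicle DMSO and 100% = killing by high DMSO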); settings: MDA-MB-436 breast carcinoma growth inhibition, drug combinations, stronger effect = higher value
[17] = BT084 cell growth, single and combined drugs, ICGC_MB145, cisplatin and BGB IC40 combos (AID 1671461; in the data active = inhibition above about 80%;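 also: cells exposed to drugs for 96 hours; 0% = vehicle DMSO and 100% = high DMSO full killing control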); settings: BT084 medulloblastoma cells, drug combinations, stronger effect = higher value
[18] = RCMB18 cell growth, single agent and combined, cisplatin and BGB IC40 combos (AID 1671462; in the data active = inhibition above about 80%;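 also: cells exposed to compound for four days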); settings: RCMB18 medulloblastoma cells, stronger effect = higher value
[19] = stronger effect = lower value, cell number ratio, induced over uninduced
[20] = measured here: relative caspase fold change +Dox/-Dox
[21] = measured here: total cells with miR-34 induction, stronger effect = lower value
[22] = measured here: total cells without miR-34 induction
[23] = MELAS cybrid survival, CellTiter-Glo 48 h, stronger effect = higher value
[24] = Rieske KO mouse fibroblast survival, CellTiter-Glo 72 h

## C=CC(=O)Nc1cccc(Oc2nc(Nc3ccc(N4CCN(C)CC4)cc3)ncc2Cl)c1
[1]
  AC50: 0.468 µM (active)
[2]
  AC50: 13.2 µM (active)
[3]
  AC50: 1.66 µM (active)
[4]
  AC50: 2.09 µM (active)
[5]
  AC50: 1.32 µM (active)
[6]
  AC50: 0.372 µM (active)
[7]
  AC50: 18.7 µM (active)
[8]
  AC50: 1.18 µM (active)
[9]
  IC50: 0.525 µM (active)
[10]; [19]
  fold change: 0.981 (inactive)
[10]; [20]
  fold change: 0.779
[10]; [21]
  cell count: 1580
[10]; [22]
  cell count: 1610
[11]; [23]
  z-score: 1.07 (inactive)
[11]; [24]
  z-score: 0.326

## c1ccc(CNc2nc(NCc3ccccc3)c3ccccc3n2)cc1
[1]
  AC50: 14.8 µM (active)
[2]
  AC50: 7.43 µM (active)
[3]
  AC50: 23.5 µM (active)
[4]
  AC50: 20.9 µM (active)
[5]
  AC50: 16.6 µM (active)
[6]
  AC50: 9.34 µM (active)
[7]
  AC50: 23.5 µM (active)
[8]
  AC50: 10.5 µM (active)
[9]
  IC50: 29.5 µM (active)
[10]; [19]
  fold change: 0.814 (inactive)
[10]; [20]
  fold change: 0.477
[10]; [21]
  cell count: 3510
[10]; [22]
  cell count: 4310
[11]; [23]
  z-score: -0.415 (inactive)
[11]; [24]
  z-score: -0.855

## Nc1ncnc2c1c(-c1cnc3[nH]ccc3c1)nn2C1CCCC1
[1]
  AC50: 0.934 µM (active)
[2]
  AC50: 3.72 µM (active)
[3]
  AC50: 6.62 µM (active)
[4]
  AC50: 0.296 µM (active)
[5]
  AC50: 1.32 µM (active)
[6]
  AC50: 0.661 µM (active)
[7]
  AC50: 4.69 µM (active)
[8]
  AC50: 1.66 µM (active)
[9]
  IC50: 1.66 µM (active)
[10]; [19]
  fold change: 0.933 (inactive)
[10]; [20]
  fold change: 0.447
[10]; [21]
  cell count: 1360
[10]; [22]
  cell count: 1460
[11]; [23]
  z-score: 2.61 (active)
[11]; [24]
  z-score: -3.58
[12]; at 0.5 µM, stronger effect = higher value
  inhibition: -21.6% (inactive)
[12]; measured here: combination with BGB IC20, at 0.005 µM
  inhibition: -12.8%
[12]; measured here: combination with BGB IC40, at 0.005 µM
  inhibition: -34.4%
[12]; measured here: combination with BGB IC40, at 0.05 µM
  inhibition: -33.1%
[12]; measured here: combination with cisplatin, at 0.5 µM, stronger effect = higher value
  inhibition: -37.9%
[12]; measured here: combination with cisplatin, at 5 µM, stronger effect = higher value
  inhibition: 101%
[13]; BGB combo, at 5 µM
  inhibition: 93.7%
[13]; at 0.5 µM
  inhibition: 34.8% (inactive)
[13]; cisplatin combo, at 5 µM
  inhibition: 89.8%
[13]; measured here: with BGB IC20 combination, at 0.5 µM
  inhibition: 27.9%
[13]; measured here: with cisplatin IC20 combination, at 0.5 µM
  inhibition: 38.9%
[13]; single agent, at 5 µM
  inhibition: 94.1%
[14]; BGB IC20 combo, at 0.005 µM
  inhibition: 3.47%
[14]; BGB IC40 combo, at 0.005 µM
  inhibition: 0.136%
[14]; BGB IC40 combo, at 0.05 µM
  inhibition: 75.2%
[14]; at 0.5 µM
  inhibition: -26.8% (inactive)
[14]; cisplatin combo, at 0.05 µM
  inhibition: 74.3%
[14]; cisplatin combo, at 0.5 µM
  inhibition: -46.2%
[14]; cisplatin combo, at 5 µM
  inhibition: -4.06%
[14]; measured here: 5 uM single agent, at 5 µM
  inhibition: -4.21%
[15]; at 0.5 µM
  inhibition: 49.5% (inactive)
[15]; measured here: with BGB IC20, at 0.5 µM
  inhibition: 55.4%
[15]; measured here: with BGB IC20, at 5 µM
  inhibition: 97.6%
[15]; measured here: with cisplatin IC20, at 0.5 µM
  inhibition: 38.8%
[15]; measured here: with cisplatin IC20, at 5 µM
  inhibition: 94.1%
[15]; single agent, at 5 µM
  inhibition: 95.9%
[16]; at 0.5 µM
  inhibition: -11.6% (inactive)
[16]; measured here: BGB combination, at 0.5 µM
  inhibition: 0.573%
[16]; measured here: BGB combination, at 5 µM
  inhibition: 42.9%
[16]; measured here: cisplatin combination, at 0.5 µM
  inhibition: -39.3%
[16]; measured here: cisplatin combination, at 5 µM
  inhibition: 36.2%
[17]; at 0.5 µM
  inhibition: 26.7% (inactive)
[17]; cisplatin combination, at 0.5 µM
  inhibition: 42.3%
[17]; cisplatin combination, at 5 µM
  inhibition: 38.7%
[17]; measured here: BGB IC40 combination 0.05 uM, at 0.05 µM
  inhibition: -23%
[17]; single agent, at 5 µM
  inhibition: 59.1%
[18]; at 0.5 µM
  inhibition: 1.21% (inactive)
[18]; cisplatin combo, at 5 µM
  inhibition: 73.6%
[18]; measured here: BGB IC40 combination, at 0.05 µM
  inhibition: -7.03%
[18]; measured here: combination with cisplatin, at 0.5 µM
  inhibition: -23.9%
[18]; single agent, at 5 µM
  inhibition: 64.6%
